# Compound activity from PubChem BioAssay.
# SIRT5 inh: blocks human SIRT5 desuccinylation of peptide; Q9NXA8; Purified SirT5, succinyl-peptide AMC, trypsin-coupled fluorescence; inhibition, % at 15 µM; 330,000 compounds, 1.1% hits; in the data active = inhibition above about 15%; inconclusive = no clear call, values can overlap the other calls
# Rtt109 Vps75: C. albicans Rtt109 histone acetyltransferase inhibition. Q5AAJ8. purified Rtt109/Vps75, ThioGlo CoA-SH fluorescence, 4 h. inhibition, % at 34.9 µM. 330,000 compounds, 0.16% hits;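 active = inhibition of at least 50% in every replicate; inconclusive = best replicate reaches 50% inhibition but some replicates fall short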
# PDI turbidity: blocks human protein disulfide isomerase activity; PDI insulin aggregation turbidity, A650, 90 min; inhibition, % at 10 µM; 350,000 compounds, 0.052% hits; AID 588391;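 active = mean inhibition across replicates of 30% or more, whatever share of single replicates reach that level; inconclusive = mean inhibition below 30% while every single replicate reaches 30%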
# ERp5 inh: ERp5 (human) disulfide isomerase inhibition. Q15084. inhibition, % at 9.99 µM. 350,000 compounds, 0.05% hits. ERp5 insulin aggregation, absorbance 650 nm, 90 min;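 active = mean replicate inhibition above about 25%, with every replicate also reaching it, limit read from the data, passing the limit was not always enough; inconclusive = only one of those two criteria met; inactive = neither criterion met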
# Target sequence (Q15084 whole entry, looked up): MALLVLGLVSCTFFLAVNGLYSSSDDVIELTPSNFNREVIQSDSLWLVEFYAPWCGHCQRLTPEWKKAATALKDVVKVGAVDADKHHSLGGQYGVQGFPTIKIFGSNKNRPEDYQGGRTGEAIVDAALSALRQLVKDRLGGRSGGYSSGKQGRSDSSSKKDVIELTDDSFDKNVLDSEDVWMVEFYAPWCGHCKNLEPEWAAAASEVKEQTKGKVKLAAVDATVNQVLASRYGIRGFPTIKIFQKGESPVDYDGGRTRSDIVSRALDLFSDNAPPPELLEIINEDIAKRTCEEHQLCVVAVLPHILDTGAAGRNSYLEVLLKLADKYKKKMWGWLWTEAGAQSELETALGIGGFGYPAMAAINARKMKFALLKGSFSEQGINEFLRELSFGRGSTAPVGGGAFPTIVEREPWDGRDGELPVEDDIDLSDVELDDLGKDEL
# DENV2 CPE: DENV2-induced cell death inhibition | DENV2-infected cells, cytopathic effect rescue, plate reader | CPE inhibition, % at 9.99 µM | 350,000 compounds, 1.7% hits; in the data active = CPE inhibition above about 20%, passing the limit was not always enough; inconclusive = no clear call, values can overlap the other calls; tested in BHK-21 cells;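 note: 0% = median of neutral control wells and 100% = median of positive control wells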
# An asterisk follows results filed as active; ? = inconclusive; . = no result given; ! = not active in a repeat. Most compounds without a hit are left out; they make up all but 2.3% or so of the library.
SMILES,SIRT5 inh,Rtt109 Vps75,PDI turbidity,ERp5 inh,DENV2 CPE
COc1ccc(C(=O)COC(=O)CCCN=C2NS(=O)(=O)c3ccccc32)c(OC)c1,1.4,4.7,6.9,-8.4,35.8*
O=C1C(=Cc2cn(-c3ccccc3)nc2-c2ccc(OCc3ccccc3)cc2)SC(=S)N1CCS(=O)(=O)O,0.8,.,16.1,-2.5,?
CO[C@@H]1CN(C)C(=O)c2cc(NC(C)=O)ccc2OC[C@@H](C)N(C(=O)c2ccccc2F)C[C@H]1C,0.2,.,.,-10.4,-2.3
COc1ccc(S(=O)(=O)N(C)C[C@@H]2Oc3ccc(NC(=O)Nc4ccc(F)cc4)cc3CC(=O)N([C@H](C)CO)C[C@@H]2C)cc1,.,.,.,.,0.6
Cc1cccc(Nc2ncnc3onc(-c4cccc(Cl)c4)c23)c1C,-5.7,-12.6,-1.6,5.8,-14.5
C[C@@H]1CN([C@H](C)CO)C(=O)c2cccc(NC(=O)Nc3ccc(C(F)(F)F)cc3)c2O[C@@H]1CN(C)C(=O)Nc1ccc2c(c1)OCO2,.,.,.,.,40.9*
CN(C)S(=O)(=O)c1cccc(NC(=S)N/N=C/c2cccc(O)c2)c1,3.2,-0.8,5.2,1.8,-8.9
CO[C@@H]1CN(C)C(=O)c2ccc(NC(=O)Nc3cccc(F)c3)cc2OC[C@@H](C)N(C(C)=O)C[C@H]1C,1.9,.,.,-0.6,109.2*
O=[N+]([O-])c1cccc(NC(=S)N2CCc3ccccc32)c1,1.8,-5.2,8.2,-5.0,69.5*
C[C@H](CO)N1C[C@H](C)[C@@H](CN(C)C(=O)Nc2ccc(C(F)(F)F)cc2)OCCCC[C@H](C)Oc2ccc(NC(=O)C3CCCCC3)cc2C1=O,4.9,.,.,-1.3,86.9*
O=C(C[C@H]1CC[C@H]2[C@@H](COC[C@@H](O)CN2Cc2nccs2)O1)NCc1ccc(Cl)cc1,1.6,.,.,-2.4,-7.3
CC(NC(=O)CCc1ccccc1)c1ccc2c(c1)OCO2 (configuration not stated),3.6,3.9,16.3,-0.8,28.6*
O=C1CN(Cc2ccc(F)cc2)C[C@@H]2[C@H](c3ccc(-c4cccnc4)cc3)[C@@H](CO)N12,-2.3,.,.,-1.8,-0.2
CO[C@@H]1CN(C)C(=O)c2ccc(NC(=O)C3CC3)cc2OC[C@H](C)N(Cc2ccncc2)C[C@@H]1C,-0.8,.,.,-1.4,2.0
OC[C@H]1N[C@@H](CNCC2CCC2)[C@@H]1c1ccc(C2=CCCCC2)cc1,7.3,.,.,3.3,2.1
COCC(=O)N1C[C@@H]2[C@H](c3ccccc31)[C@@H](CO)N2C(=O)c1ccccc1F,1.0,.,.,0.4,40.9*
Cc1csc(NC(=O)Cc2ccccc2[N+](=O)[O-])n1,16.8*,2.2,-3.4,2.0,-1.0
O=C(Nc1ccc(F)cc1)N1CCCCN2[C@H](C1)[C@H](c1ccc(-c3ccccc3F)cc1)[C@@H]2CO,17.6*,.,.,-7.0,4.4
C[C@@H]1CCCCO[C@H](CN(C)C(=O)Nc2cccc3ccccc23)[C@@H](C)CN([C@@H](C)CO)C(=O)c2cc(NC(=O)CCC(F)(F)F)ccc2O1,.,.,.,.,-21.0
CO[C@H](CN(C)S(=O)(=O)c1cccc(Cl)c1)[C@@H](C)CN([C@H](C)CO)S(=O)(=O)c1cccc(Cl)c1,4.1,.,.,-1.5,3.0
COc1ccc(NC(=O)Nc2ccc3c(c2)C(=O)N([C@@H](C)CO)C[C@@H](C)[C@@H](CN(C)S(C)(=O)=O)O3)cc1,0.3,.,.,-5.1,-8.8
Cc1ccc(S(=O)(=O)Oc2ccc(/C=N/N=C3/NC(=O)C(CC(=O)O)S3)cc2)cc1 (configuration not stated),28.4*,10.1,3.1,-0.4,-1.7
CC(=O)N1[C@H](CO)[C@H](c2ccccc2)C12CN(C(=O)c1ccc3c(c1)OCO3)C2,-1.5,.,.,-0.9,0.7
C[C@H](CO)N1C[C@H](C)[C@H](CN(C)Cc2ccc(-c3ccccc3)cc2)Oc2ccc(NC(=O)NC3CCCCC3)cc2CC1=O,0.9,.,.,-6.4,22.0*
CC(=O)N(C)C[C@H]1Oc2ncc(C#Cc3ccccc3F)cc2C(=O)N([C@@H](C)CO)C[C@H]1C,-1.5,.,.,0.9,7.9
SMILES,SIRT5 inh,Rtt109 Vps75,PDI turbidity,ERp5 inh,DENV2 CPE
COc1ccc(S(=O)(=O)Nc2ccc3c(c2)C(=O)N([C@H](C)CO)C[C@H](C)[C@H](CN(C)S(=O)(=O)c2ccc(C)cc2)OCCCC[C@H](C)O3)cc1,12.5,.,.,11.5,-3.4
O=C(CCc1ccccc1)Nc1nncs1,.,-0.9,1.4,.,.
COc1ccc(C#Cc2ccc([C@@H]3[C@@H](CO)N4CCCCN(S(=O)(=O)c5ccccc5)C[C@H]34)cc2)cc1,4.0,.,.,-2.0,-2.2
Cc1ccc(S(=O)(=O)N[C@@H]2CC[C@@H](CCNC(=O)CN3CCOCC3)O[C@H]2CO)cc1,-0.9,.,.,-3.5,25.9*
CCC(=O)Nc1ccc2c(c1)C(=O)N(C)[C@H]1CC[C@H](CC(=O)NCC3CC3)O[C@H]1CO2,-0.8,.,.,60.1*,7.7
CCCCCCSc1cc(-c2nc3cc(C)ccn3c2NCCCC)ccc1OC,.,-4.6,10.7,0.0,1.7
C[C@@H]1CCCCO[C@H](CN(C)S(C)(=O)=O)[C@@H](C)CN([C@H](C)CO)C(=O)c2cc(NC(=O)Nc3ccc(C(F)(F)F)cc3)ccc2O1,-3.7,.,.,16.2,-1.8
COc1ccc(NC(=O)CN(C)C(=O)c2ccccc2CCc2ccccc2)cc1,-3.2,38.7,-2.4,4.9,2.1
Cc1cc(C)cc(NC2=C(N)C(=O)c3ccccc3C2=O)c1,16.1*,-1.9,0.7,2.6,.
Oc1ccc(-c2nccc(-c3ccc(Cl)cc3)n2)cc1,0.4,.,-0.2,2.7,-0.6
CCCNC(=O)C[C@H]1CC[C@@H]2[C@H](COC[C@H](O)CN2Cc2cccc(F)c2)O1,0.8,.,.,1.3,-1.6
Cn1cnc(CCNC(=O)C[C@@H]2CC[C@@H]3[C@H](COC[C@H](O)CN3C(=O)C3CCCC3)O2)c1,23.9*,.,.,-0.1,-3.8
CC(C)Oc1ccc(C(=O)OC(C)C(=O)NC2CCCCC2C)cc1 (configuration not stated),-2.7,23.7,-14.9,3.6,-3.7
Cc1noc(C)c1NC(=O)Nc1ccc2c(c1)C(=O)N([C@H](C)CO)C[C@H](C)[C@H](CN(C)C(=O)NC1CCCCC1)OCCCC[C@@H](C)O2,-1.8,.,-4.2,2.8,30.8*!
CCC(=O)N1CC2(C1)CN(C(=O)NC1CCCC1)[C@H](CO)c1c2c2ccc(OC)cc2n1C,-5.8,.,.,-8.0,-2.1
CC(C)(C)OC(=O)NCc1ccc(CNC(=O)c2nc[nH]c2C(=O)NCc2ccc(CNC(=O)OC(C)(C)C)cc2)cc1,16.0*,7.2,21.1,3.8,13.3
CCCCCCN1C[C@@H](O)[C@H](n2cc(C3CC3)nn2)C[C@@H]1c1ccc(OC)cc1,1.6,.,-5.4,3.6,-3.4
CO[C@H]1CN(C)C(=O)c2cc(NC(=O)c3ccccc3F)ccc2OC[C@H](C)N(CC2CC2)C[C@@H]1C,-0.7,.,.,-4.8,-1.9
O=C(C1CCCCC1)N1C[C@@H]2[C@H](c3ccccc31)[C@@H](CO)N2C(=O)c1ccccc1,-0.2,.,.,1.8,-13.3
COC(=O)C[C@@H]1C=C[C@@H](NS(=O)(=O)c2ccc(OC)cc2)[C@@H](CO)O1,2.3,.,.,5.1,23.3*!
